Measurements as given in PubChem BioAssay (NCI).
Compounds without any hit were thinned out: in the full panel of roughly 83,000, 20% have a hit.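 A percent growth of 40 corresponds to 60% growth inhibition; 0 means no net growth; -100 means all cells died. Active threshold: below 10.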 Calls of active or inactive are those of the source.

test system: SN12C renal; assay: NCI-60 one-dose screen, 48 h (100 = growth as untreated, 0 = no growth, -100 = all killed); conditions: 10 µM

| SMILES | growth |
| --- | --- |
| COc1cccc(O)c1O | 74.5% (inactive) |
| CC(=O)/C(Cc1ccccc1)=N/O | 105% (inactive) |
| C=CCNC(=O)c1ccc(OC)cc1 | 99.1% (inactive) |
| C/C(=N/NC(N)=O)c1ccco1 | 110% (inactive) |
| COCCOC(=O)c1ccc(C(C)C)cc1 | 103% (inactive) |
| C[N+](C)=c1ccc2nc3c(cc(Nc4ccccc4)c4ccccc43)oc-2c1 | 79.9% (inactive) |
| Cc1cccc(CO)c1 | 106% (inactive) |
| Nc1nc(N)c(N=Nc2ccc(C(=O)O)cc2)c(N)n1 | 91.4% (inactive) |
| COCCOCCCl | 104% (inactive) |
| Nc1ncnc2[nH]ncc12 | 14% (inactive) |
| O=[N+]([O-])c1ccc(-c2ncc(-c3ccc(Br)cc3)o2)cc1 | 103% (inactive) |
| CCOC(=O)CSc1c([N+](=O)[O-])ncn1C | 102% (inactive) |
| CC(C)(O)C#CC#CC(C)(C)O | 109% (inactive) |
| COc1cc(C2NC(=O)C(C#N)=C(Nc3cccc(C)c3)S2)ccc1O (stereo not given) | 90.3% (inactive) |
| CCOC(=O)Nc1nn[nH]n1 | 103% (inactive) |
| O=C(NN=C1CCCCC1)C(=O)NN=C1CCCCC1 | 106% (inactive) |
| O=C(CCl)Nc1ccc2c(c1)C(=O)c1ccc(NC(=O)CCl)cc1C2=O | -49.5% (active) |
| CCCCOC(=O)c1ccc(C(C)C)cc1 | 102% (inactive) |
| O=C(NC1CCCCC1)OCc1c(COC(=O)NC2CCCCC2)c(-c2ccc(Cl)c(Cl)c2)n2c1CCC2 | 22.3% (inactive) |

| SMILES | growth |
| --- | --- |
| N#CCCN(CCCN1CCOCC1)CN1C(=O)c2ccccc2C1=O | 108% (inactive) |
| Cc1ccccc1N=C(c1ccccc1)C1C(=O)c2ccccc2C1=O | 90.9% (inactive) |
| O=c1[nH]cc(Cl)cc1O | 95% (inactive) |
| CC(C)OC(C(=O)O)c1ccccc1 (stereo not given) | 93.5% (inactive) |
| CCCOC(=O)C(O)c1ccccc1 (stereo not given) | 102% (inactive) |
| COc1ccccc1NC(=O)c1cc2cc(Br)ccc2cc1O | 9.1% (active) |
| OCCN1CCOCC1 | 97.5% (inactive) |
| OCC1OC(OC2C(O)C(CO)OC2(CO)OC2OC(CO)C(O)C(O)C2O)C(O)C(O)C1O (stereo not given) | 103% (inactive) |
| Cc1ccc(Cl)cc1NC(=O)N(C)CCO | 105% (inactive) |
| CCOC(=O)C(O)C(O)C(=O)OCC (stereo not given) | 102% (inactive) |
| O=c1cc(-c2ccccc2)nc2cc(-c3ccco3)[nH]n12 | 96% (inactive) |
| S=c1[nH]ccn1-c1ccccc1Cl | 116% (inactive) |
| C[N+](C)(C)C(=O)c1ccccc1 | 95.8% (inactive) |
| CCc1ccc(/C(C#N)=C/C=C/c2ccccc2)cc1 | 53.2% (inactive) |
| O=C(O)c1ccnc(Br)c1 | 113% (inactive) |
| S=c1nn[nH]c2ccccc12 | 93.4% (inactive) |
| O=[N+]([O-])c1ccc(CO)cc1 | 106% (inactive) |
| O=C1C=C(O)C(=O)C=C1O | 107% (inactive) |
| C#Cc1cccc(NC(=O)c2ccc(Cl)cc2Cl)c1 | 95.7% (inactive) |

test system: UO-31 renal; assay: as above; conditions: 10 µM

| SMILES | growth |
| --- | --- |
| COc1cccc(O)c1O | 70.3% (inactive) |
| CC(=O)/C(Cc1ccccc1)=N/O | 96.2% (inactive) |
| C=CCNC(=O)c1ccc(OC)cc1 | 74.7% (inactive) |
| C/C(=N/NC(N)=O)c1ccco1 | 95.8% (inactive) |
| COCCOC(=O)c1ccc(C(C)C)cc1 | 94.5% (inactive) |
| C[N+](C)=c1ccc2nc3c(cc(Nc4ccccc4)c4ccccc43)oc-2c1 | 59.1% (inactive) |
| Cc1cccc(CO)c1 | 92.9% (inactive) |
| Nc1nc(N)c(N=Nc2ccc(C(=O)O)cc2)c(N)n1 | 53.6% (inactive) |
| COCCOCCCl | 97.2% (inactive) |
| O=[N+]([O-])c1ccc(-c2ncc(-c3ccc(Br)cc3)o2)cc1 | 84.5% (inactive) |
| CCOC(=O)CSc1c([N+](=O)[O-])ncn1C | 89.8% (inactive) |
| CC(C)(O)C#CC#CC(C)(C)O | 99.1% (inactive) |
| COc1cc(C2NC(=O)C(C#N)=C(Nc3cccc(C)c3)S2)ccc1O (stereo not given) | 94.8% (inactive) |
| O=C(NN=C1CCCCC1)C(=O)NN=C1CCCCC1 | 95.6% (inactive) |
| O=C(CCl)Nc1ccc2c(c1)C(=O)c1ccc(NC(=O)CCl)cc1C2=O | -95.5% (active) |
| CCCCOC(=O)c1ccc(C(C)C)cc1 | 91.7% (inactive) |

| SMILES | growth |
| --- | --- |
| O=C(NC1CCCCC1)OCc1c(COC(=O)NC2CCCCC2)c(-c2ccc(Cl)c(Cl)c2)n2c1CCC2 | -13.6% (active) |
| N#CCCN(CCCN1CCOCC1)CN1C(=O)c2ccccc2C1=O | 77.2% (inactive) |
| Cc1ccccc1N=C(c1ccccc1)C1C(=O)c2ccccc2C1=O | 82.5% (inactive) |
| O=c1[nH]cc(Cl)cc1O | 62.4% (inactive) |
| COc1ccccc1NC(=O)c1cc2cc(Br)ccc2cc1O | -3.91% (active) |
| Cc1ccc(Cl)cc1NC(=O)N(C)CCO | 76% (inactive) |
| CCOC(=O)C(O)C(O)C(=O)OCC (stereo not given) | 97.1% (inactive) |
| O=c1cc(-c2ccccc2)nc2cc(-c3ccco3)[nH]n12 | 74.6% (inactive) |
| S=c1[nH]ccn1-c1ccccc1Cl | 94.2% (inactive) |
| C[N+](C)(C)C(=O)c1ccccc1 | 85.9% (inactive) |
| CCc1ccc(/C(C#N)=C/C=C/c2ccccc2)cc1 | 42.9% (inactive) |
| O=C(O)c1ccnc(Br)c1 | 91.4% (inactive) |
| S=c1nn[nH]c2ccccc12 | 67.1% (inactive) |
| O=[N+]([O-])c1ccc(CO)cc1 | 93.5% (inactive) |
| O=C1C=C(O)C(=O)C=C1O | 79.2% (inactive) |
| C#Cc1cccc(NC(=O)c2ccc(Cl)cc2Cl)c1 | 91.7% (inactive) |
